# Reference: PubChem BioAssay (NCATS)
# Unmarked numbers belong to inactive results. Records with an inconclusive call do not appear. Active and inactive are the calls of the source. Unless noted, calls follow the shape of the dose curve; as a rule, active = well fitted curve in the direction sought with a large enough effect; inconclusive = small, poorly fitted or top-dose-only effect, or another doubt; inactive = no such curve, though single readings can be large; an effect the other way counts as inactive or inconclusive.
# Key:
# [1] = target: Lysosomal acid glucosylceramidase (Homo sapiens) (UniProt P04062); assay: Glucocerebrosidase-p2 (AID 348; in the data active = potency below about 10 µM; also: potency is read from the fitted curve at half-maximal effect); conditions: purified GBA, blue fluorogenic substrate, 40 min
# How it was run: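 Compounds titrated from 0.6 nM upwards against 0.2 nM enzyme in pH 5.9 citric acid/KH2PO4, taurocholate, tween-20; blue fluorogenic substrate 80 uM, 40 min room temperature, stopped and read Ex 365/Em 440 for AC50.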
# [2] = target: Cytochrome P450 1A2 (Homo sapiens) (UniProt P05177); assay: p450-cyp1a2 (AID 410; calls by dose curve; also: potency is read from the fitted curve at half-maximal effect); conditions: recombinant CYP1A2, luciferin-ME demethylation, luminescence; series mostly up to 57 µM
# How it was run: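 Human CYP1A2 (20nM) demethylated Luciferin-ME at its Km (100uM) in 100mM KPO4. After 10 min compound preincubation, NADPH regeneration ran the reaction 60 min at room temperature. Luciferin was read by luminescence, normalized to 57 uM furafylline.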
# [3] = target: Glucocorticoid receptor (Homo sapiens) (UniProt P04150); assay: GR-GFP Redistribution (AID 450;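 active = compounds whose dose series gives a full or clear partial fitted curve of increased nuclear translocation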; also: potency is read from the fitted curve at half-maximal effect); conditions: U2OS GR-GFP nuclear translocation, laser cytometry, 2 h
# [4] = target: Glucocorticoid receptor (Homo sapiens) (UniProt P04150); assay: GR-EFC Redistribution (AID 451; calls by dose curve; also: potency is read from the fitted curve at half-maximal effect); conditions: CHO-K1 GR-EFC translocation, beta-gal luminescence, 2 h
# How it was run: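 CHO-K1 cells stably expressing nuclear-localized β-gal enzyme acceptor and GR fused C-terminally to the enzyme donor fragment; ligand-driven nuclear translocation restores β-gal by complementation. Compounds titrated up to 46 uM final, 2 h at 37 °C; luminescence read.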
# [5] = target: Mitogen-activated protein kinase 10 (Mus musculus) (UniProt Q61831); assay: JNK3 AlphaScreen Assay (AID 530; active = well fitted curve in either direction with a large enough effect, not every such curve was filed as active;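 also: kinase came from lysate of stimulated human HepG2 cells; signal reports phosphorylation of biotinylated GST-cJun 1-79 at Ser73 with 10 µM ATP; % is scaled to controls: 0 for no effect and ±100 for the full control effect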); conditions: JNK3 lysate, c-Jun phosphorylation; series mostly up to 57.1 µM
# How it was run: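 JNK3 came from HepG2 lysates pre-activated with IL-1beta and TNF-alpha and phosphorylated biotinylated GST-cJun (1-79) at 10 uM ATP, pH 7.6, room temperature. Compounds were titrated. AlphaScreen signal used anti-phospho-cJun (Ser73) antibody.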
# [6] = target: 3',5'-cyclic-AMP phosphodiesterase 4B (Homo sapiens) (UniProt Q07343); assay: qHTS Assay for Inhibitors of PDE-IV (AID 607; active = well fitted activation curve with a large enough effect in the main read-out, with a control signal flat, not every such curve was filed as active; also: % of control where 0% means no effect); conditions: HEK293 ACTOne CNG channel cells, membrane potential fluorescence; series mostly up to 22.9 µM
# How it was run: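 ACTOne HEK293 cells carry a modified cAMP-gated CNG channel and express endogenous PDE4; plated 1000 cells/well, compounds up to 22.9 uM final. Membrane-potential dye fluorescence (ex 535/em 590) was read; parental cells received 10 uM forskolin + 100 uM RO 20-1724.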
# [7] = target: Cytochrome P450 3A4 (Homo sapiens) (UniProt P08684); assay: qHTS Assay for Activators of Cytochrome P450 3A4 (AID 885); conditions: recombinant CYP3A4, Luciferin-PPXE luminescence, 60 min; series mostly up to 57.1 µM; also: nearly all actives have a fitted effect of over 65% in size
# How it was run: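 20nM CYP3A4 + 25uM Luciferin-PPXE (=KM), 200mM KPO4; cpd 10 min RT; NADPH regen, 60 min RT; stop w/ detection buffer, 20 min; luminescence. Normalized to 57 uM ketoconazole.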
# [8] = qHTS Assay for Identification of Small Molecule Agonists for Hypoxia Response Element Signaling Pathway (AID 914; active = well fitted activation curve with a large enough effect in the signal ratio, with a control signal flat, not every such curve was filed as active; the % refers to the signal ratio; also: potency is read from the fitted curve at half-maximal effect; as to activation: % of control where 0% means no effect); conditions: ME-180 HRE-bla reporter, beta-lactamase ratio, CoCl2, 17 h; activation: stronger effect = higher value
# How it was run: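 Positive modulation of EC50 CoCl2-induced hypoxia response element signaling is measured in ME-180 cells with a beta-lactamase reporter. Compounds are titrated, incubation runs 17 hours, and %Activity derives from the blue/green ratio.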
# [9] = target: Dual specificity protein kinase CLK4 (Homo sapiens) (UniProt Q9HAZ1); assay: qHTS Assay for Inhibitors of CDC-like Kinase 4 (Kinase-Glo Assay) (AID 1770); conditions: recombinant Clk4, Kinase-Glo ATP depletion luminescence; series mostly up to 66.7 µM; also: nearly all actives have a fitted effect of over 65% in size; also: potency is read from the fitted curve at half-maximal effect
# How it was run: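 25 nM Clk4 with 100 uM RS repeat peptide and 1 uM ATP (final) in Tris pH7.5, 10 mM MgCl2, 4.5 h at room temperature. Remaining ATP measured by Kinase-Glo luciferase luminescence.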
# [10] = target: Dual specificity protein kinase CLK4 (Homo sapiens) (UniProt Q9HAZ1); assay: qHTS Assay for Inhibitors of CDC-like Kinase 4 (ADP-Glo Assay) (AID 1771); conditions: recombinant CLK4, ADP-Glo luminescence; series mostly up to 80 µM; also: nearly all actives have a fitted effect of over 70% in size; also: potency is read from the fitted curve at half-maximal effect
# How it was run: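 Clk4 (25 nM) was incubated 1 hr at room temperature with 100 uM RS repeat peptide and 1 uM ATP in buffer with 2 mM MgCl2, 0.5 mM EGTA, 2.5 mM DTT. ADP formed was quantified by ADP-Glo luminescence.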
# [11] = Primary qHTS for small molecule stabilizers of the endoplasmic reticulum resident proteome: Secreted ER Calcium Modulated Protein (SERCaMP) assay (AID 1508630); conditions: SH-SY5Y GLuc-SERCaMP (Gaussia luciferase released on ER calcium loss) secretion, thapsigargin, luminescence; series mostly up to 38.4 µM; also: % is scaled to controls: 0 for no effect and ±100 for the full control effect
# How it was run: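 GLuc-SERCaMP-expressing SH-SY5Y cells, pretreated 16 h with compound, are challenged with thapsigargin to empty ER calcium stores; after 4 h, coelenterazine is added directly to the medium and luminescence is imaged.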
# [12] = AP1 Signaling Pathway (AID 357; active = well fitted curve in either direction with a large enough effect, not every such curve was filed as active;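 also: ME-180 reporter cells stimulated with EGF at its EC50 level; % is scaled to controls: 0 for no effect and ±100 for the full control effect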); conditions: ME-180 AP-1-bla reporter, EGF-induced, beta-lactamase ratio, 5 h; at 7.69 µM (top of the series) unless noted
# How it was run: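 A ratiometric CCF4 readout (405 nm excitation; 460 and 530 nm emission) quantified AP-1-driven beta-lactamase in ME-180 cells after 5 h with compound and EC50 EGF; AC50 values were derived for activators and inhibitors.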
# [13] = Stat Signaling Pathway (AID 446; active = well fitted curve in either direction with a large enough effect, not every such curve was filed as active;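 also: ME-180 cervical cancer cells given 40 pM IL-6 alongside compound; SIE-controlled beta-lactamase reporter measured as 460/530 nm FRET emission ratio; % is scaled to controls: 0 for no effect and ±100 for the full control effect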); conditions: ME-180 SIE beta-lactamase reporter, IL-6 stimulated, 5 h; at 7.69 µM (top of the series) unless noted
# How it was run: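 ME-180 SIE-bla cells; overnight plating; cpd + IL-6 40 pM, 5 h, 37 C; LiveBLAzer 2.5 h RT; 460/530 nm emission ratio. Normalized to 300 pM IL-6 and 125 nM JAK inhibitor controls.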
# [14] = target: Cytochrome P450 3A4 (Homo sapiens) (UniProt P08684); assay: qHTS Assay for Inhibitors and Substrates of Cytochrome P450 3A4 (AID 884); conditions: recombinant CYP3A4, Luciferin-PPXE luminescence; series mostly up to 57.1 µM; also: potency is read from the fitted curve at half-maximal effect; nearly all actives have a fitted effect of over 50% in size
# How it was run: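 20 nM human CYP3A4 with 25 uM Luciferin-PPXE (at KM) in 200 mM KPO4, preincubated 10 min with compound; NADPH regeneration started a 60 min RT reaction. Luciferin detected by luminescence, normalized to 57 uM ketoconazole as full inhibition.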
# [15] = target: Cytochrome P450 2D6 (Homo sapiens) (UniProt P10635); assay: qHTS Assay for Inhibitors and Substrates of Cytochrome P450 2D6 (AID 891); conditions: recombinant CYP2D6, luciferin-ME EGE luminescence; series mostly up to 57.1 µM; also: potency is read from the fitted curve at half-maximal effect; nearly all actives have a fitted effect of over 60% in size
# How it was run: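 Human CYP2D6 (5 nM) with 30 uM Luciferin-ME EGE (at Km) in 100 mM KPO4, compound preincubated 10 min, then NADPH regeneration system for 60 min at room temperature. Luciferin read by luminescence; normalized to 1.43 uM quinidine.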
# [16] = target: Cytochrome P450 2C19 (Homo sapiens) (UniProt P33261); assay: qHTS Assay for Inhibitors and Substrates of Cytochrome P450 2C19 (AID 899); conditions: recombinant CYP2C19, luciferin-H EGE luminescence; series mostly up to 57.1 µM; also: potency is read from the fitted curve at half-maximal effect; nearly all actives have a fitted effect of over 60% in size
# How it was run: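 NADPH-dependent conversion of Luciferin-H EGE (10uM, at KM) by 5nM enzyme in 50mM KPO4, 60 min at 37C following 10 min compound preincubation. Stopped with luciferin detection buffer; luminescence read after 20 min.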
# [17] = target: Ubiquitin carboxyl-terminal hydrolase 1 (Homo sapiens) (UniProt O94782); assay: Inhibitors of USP1/UAF1: Pilot qHTS (AID 504865); conditions: purified USP1/UAF1, Ub-rhodamine cleavage fluorescence; series mostly up to 54.9 µM; also: nearly all actives have a fitted effect of over 35% in size; also: potency is read from the fitted curve at half-maximal effect
# How it was run: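 USP1/UAF1 complex at 1 nM preincubated 15 min at room temperature with compound, then Ub-Rho substrate added at 150 nM final. Fluorescence (480/540 nm) read kinetically in 50 mM HEPES pH 7.8, 0.5 mM EDTA, 1 mM TCEP, 0.1 mg/ml BSA, 0.01% Tween-20.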
# [18] = NFAT Signaling Pathway (AID 444; active = well fitted curve in either direction with a large enough effect, not every such curve was filed as active); conditions: Jurkat NFAT-bla M1, carbachol, beta-lactamase ratio, 5 h; at 7.69 µM (top of the series) unless noted
# How it was run: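 Jurkat cells carrying an NFAT-driven β-lactamase reporter and co-transfected muscarinic M1 receptor were treated with compound plus carbachol (1 uM final, an EC50 level) for 5 h at 37 °C. CCF4 loading followed for 1 h at RT; 460/530 nm ratio gave %activity.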
# Dual specificity protein kinase CLK4 (Homo sapiens), sequence (Q9HAZ1 whole entry, looked up): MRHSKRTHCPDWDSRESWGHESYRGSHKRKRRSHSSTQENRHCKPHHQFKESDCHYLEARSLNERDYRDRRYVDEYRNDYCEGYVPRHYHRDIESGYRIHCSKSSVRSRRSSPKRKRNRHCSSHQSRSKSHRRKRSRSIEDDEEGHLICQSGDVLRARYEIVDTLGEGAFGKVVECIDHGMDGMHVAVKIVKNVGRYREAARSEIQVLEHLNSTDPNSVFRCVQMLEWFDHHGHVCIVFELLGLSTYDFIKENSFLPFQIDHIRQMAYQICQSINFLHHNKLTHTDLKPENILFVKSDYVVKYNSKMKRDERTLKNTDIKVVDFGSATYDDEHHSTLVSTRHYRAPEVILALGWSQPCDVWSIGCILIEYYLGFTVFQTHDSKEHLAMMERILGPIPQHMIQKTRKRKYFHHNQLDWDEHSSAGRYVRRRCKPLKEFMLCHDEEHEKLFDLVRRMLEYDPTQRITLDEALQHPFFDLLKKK
# Glucocorticoid receptor (Homo sapiens), sequence (P04150 whole entry, looked up, the tested form may be a part): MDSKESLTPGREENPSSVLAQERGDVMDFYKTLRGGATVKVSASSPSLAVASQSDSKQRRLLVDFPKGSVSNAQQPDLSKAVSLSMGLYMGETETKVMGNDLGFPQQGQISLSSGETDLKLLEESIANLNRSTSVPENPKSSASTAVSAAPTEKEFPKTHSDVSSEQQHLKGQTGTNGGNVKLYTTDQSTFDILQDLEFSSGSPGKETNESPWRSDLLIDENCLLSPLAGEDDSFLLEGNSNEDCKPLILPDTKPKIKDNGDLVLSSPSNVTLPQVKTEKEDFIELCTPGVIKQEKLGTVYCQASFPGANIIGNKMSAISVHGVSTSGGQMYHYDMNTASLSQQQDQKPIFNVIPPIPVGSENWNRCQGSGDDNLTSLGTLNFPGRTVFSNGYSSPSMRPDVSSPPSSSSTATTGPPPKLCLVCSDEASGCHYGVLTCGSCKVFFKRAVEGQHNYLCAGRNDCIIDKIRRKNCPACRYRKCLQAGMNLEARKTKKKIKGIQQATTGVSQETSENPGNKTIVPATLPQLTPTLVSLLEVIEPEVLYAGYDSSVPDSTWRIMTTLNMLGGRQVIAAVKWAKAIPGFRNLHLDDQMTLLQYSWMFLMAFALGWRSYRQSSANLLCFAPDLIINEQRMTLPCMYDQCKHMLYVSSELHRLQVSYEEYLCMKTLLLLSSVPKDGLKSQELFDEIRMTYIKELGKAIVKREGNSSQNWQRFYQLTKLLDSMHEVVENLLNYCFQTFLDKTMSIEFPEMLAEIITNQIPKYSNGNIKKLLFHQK
# Ubiquitin carboxyl-terminal hydrolase 1 (Homo sapiens), sequence (O94782 whole entry, looked up): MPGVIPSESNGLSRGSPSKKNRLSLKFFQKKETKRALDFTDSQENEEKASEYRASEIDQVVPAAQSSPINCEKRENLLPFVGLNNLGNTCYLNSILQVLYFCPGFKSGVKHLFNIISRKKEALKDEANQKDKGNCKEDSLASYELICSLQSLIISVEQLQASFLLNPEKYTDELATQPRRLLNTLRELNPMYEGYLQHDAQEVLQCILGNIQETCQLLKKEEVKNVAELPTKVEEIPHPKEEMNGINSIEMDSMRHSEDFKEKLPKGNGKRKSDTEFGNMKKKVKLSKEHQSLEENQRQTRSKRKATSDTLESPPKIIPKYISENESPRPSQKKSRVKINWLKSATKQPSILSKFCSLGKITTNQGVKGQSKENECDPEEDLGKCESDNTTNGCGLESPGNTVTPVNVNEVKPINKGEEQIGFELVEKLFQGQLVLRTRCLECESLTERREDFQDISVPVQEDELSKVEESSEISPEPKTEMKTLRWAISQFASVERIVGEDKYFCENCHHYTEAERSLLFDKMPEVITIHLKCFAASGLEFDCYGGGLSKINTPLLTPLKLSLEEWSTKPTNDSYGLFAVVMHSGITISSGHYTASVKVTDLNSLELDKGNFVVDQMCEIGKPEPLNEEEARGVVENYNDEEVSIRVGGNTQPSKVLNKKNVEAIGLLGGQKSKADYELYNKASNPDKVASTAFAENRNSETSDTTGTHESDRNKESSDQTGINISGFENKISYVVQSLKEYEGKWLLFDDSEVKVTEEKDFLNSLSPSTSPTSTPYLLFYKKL
# Lysosomal acid glucosylceramidase (Homo sapiens), sequence (P04062 whole entry, looked up): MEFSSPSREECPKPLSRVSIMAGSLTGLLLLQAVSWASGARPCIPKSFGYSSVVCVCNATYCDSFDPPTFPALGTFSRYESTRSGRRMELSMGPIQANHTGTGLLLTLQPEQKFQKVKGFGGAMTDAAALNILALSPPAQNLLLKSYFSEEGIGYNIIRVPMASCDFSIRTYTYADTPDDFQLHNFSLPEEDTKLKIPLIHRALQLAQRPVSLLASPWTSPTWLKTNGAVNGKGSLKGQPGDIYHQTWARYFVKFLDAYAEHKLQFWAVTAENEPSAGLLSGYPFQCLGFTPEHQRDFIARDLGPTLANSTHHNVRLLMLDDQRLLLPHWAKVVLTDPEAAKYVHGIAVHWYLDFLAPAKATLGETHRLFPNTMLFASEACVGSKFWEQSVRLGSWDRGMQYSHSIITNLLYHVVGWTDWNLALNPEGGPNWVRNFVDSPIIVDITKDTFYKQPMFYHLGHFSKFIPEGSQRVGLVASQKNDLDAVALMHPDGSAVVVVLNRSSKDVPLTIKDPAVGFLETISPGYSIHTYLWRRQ
# Cytochrome P450 1A2 (Homo sapiens), sequence (P05177 whole entry, looked up): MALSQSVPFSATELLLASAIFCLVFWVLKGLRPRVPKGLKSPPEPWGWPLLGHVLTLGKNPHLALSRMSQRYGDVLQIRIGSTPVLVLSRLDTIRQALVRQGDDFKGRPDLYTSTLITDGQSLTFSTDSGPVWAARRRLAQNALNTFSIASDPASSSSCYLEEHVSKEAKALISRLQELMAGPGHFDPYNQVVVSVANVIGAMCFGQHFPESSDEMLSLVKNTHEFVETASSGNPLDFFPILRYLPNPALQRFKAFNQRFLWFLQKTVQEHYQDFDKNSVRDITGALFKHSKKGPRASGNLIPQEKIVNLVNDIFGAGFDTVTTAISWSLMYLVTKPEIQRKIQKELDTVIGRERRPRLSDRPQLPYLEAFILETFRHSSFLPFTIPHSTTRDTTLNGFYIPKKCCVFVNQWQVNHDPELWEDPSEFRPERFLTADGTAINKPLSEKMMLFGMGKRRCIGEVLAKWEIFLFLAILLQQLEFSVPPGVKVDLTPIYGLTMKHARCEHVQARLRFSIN
# 3',5'-cyclic-AMP phosphodiesterase 4B (Homo sapiens), sequence (Q07343 whole entry, looked up): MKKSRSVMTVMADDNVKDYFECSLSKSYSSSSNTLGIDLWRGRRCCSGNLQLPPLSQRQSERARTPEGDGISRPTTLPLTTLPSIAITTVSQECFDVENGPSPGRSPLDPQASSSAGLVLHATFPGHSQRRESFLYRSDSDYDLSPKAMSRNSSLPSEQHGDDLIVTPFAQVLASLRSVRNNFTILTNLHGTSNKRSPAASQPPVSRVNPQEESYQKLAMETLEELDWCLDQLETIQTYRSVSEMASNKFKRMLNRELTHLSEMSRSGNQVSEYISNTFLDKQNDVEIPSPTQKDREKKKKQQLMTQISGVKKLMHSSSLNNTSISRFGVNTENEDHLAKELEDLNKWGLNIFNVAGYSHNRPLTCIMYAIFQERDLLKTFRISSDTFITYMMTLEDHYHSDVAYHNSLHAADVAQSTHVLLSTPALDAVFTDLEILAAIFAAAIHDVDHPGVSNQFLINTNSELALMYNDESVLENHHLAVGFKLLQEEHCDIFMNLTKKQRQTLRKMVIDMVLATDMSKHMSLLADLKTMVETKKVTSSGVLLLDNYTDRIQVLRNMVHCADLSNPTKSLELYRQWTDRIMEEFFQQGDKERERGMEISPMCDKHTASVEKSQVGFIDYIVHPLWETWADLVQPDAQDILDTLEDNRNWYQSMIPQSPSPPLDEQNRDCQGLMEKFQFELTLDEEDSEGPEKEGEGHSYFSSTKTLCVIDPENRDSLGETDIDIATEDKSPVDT
# Cytochrome P450 3A4 (Homo sapiens), sequence (P08684 whole entry, looked up): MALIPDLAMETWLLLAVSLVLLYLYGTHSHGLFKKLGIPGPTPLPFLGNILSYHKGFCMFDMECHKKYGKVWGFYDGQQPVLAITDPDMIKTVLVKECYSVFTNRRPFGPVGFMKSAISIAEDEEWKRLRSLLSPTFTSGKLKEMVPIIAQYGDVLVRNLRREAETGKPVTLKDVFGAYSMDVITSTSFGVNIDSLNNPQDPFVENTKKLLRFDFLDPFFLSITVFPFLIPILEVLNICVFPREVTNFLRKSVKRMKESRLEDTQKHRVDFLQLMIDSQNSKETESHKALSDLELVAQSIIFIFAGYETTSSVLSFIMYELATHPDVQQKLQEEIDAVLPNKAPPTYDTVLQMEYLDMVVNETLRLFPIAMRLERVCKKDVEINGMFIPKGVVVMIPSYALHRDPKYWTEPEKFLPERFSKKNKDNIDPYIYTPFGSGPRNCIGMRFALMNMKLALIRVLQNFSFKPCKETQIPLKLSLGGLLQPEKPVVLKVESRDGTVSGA
# Cytochrome P450 2C19 (Homo sapiens), sequence (P33261 whole entry, looked up): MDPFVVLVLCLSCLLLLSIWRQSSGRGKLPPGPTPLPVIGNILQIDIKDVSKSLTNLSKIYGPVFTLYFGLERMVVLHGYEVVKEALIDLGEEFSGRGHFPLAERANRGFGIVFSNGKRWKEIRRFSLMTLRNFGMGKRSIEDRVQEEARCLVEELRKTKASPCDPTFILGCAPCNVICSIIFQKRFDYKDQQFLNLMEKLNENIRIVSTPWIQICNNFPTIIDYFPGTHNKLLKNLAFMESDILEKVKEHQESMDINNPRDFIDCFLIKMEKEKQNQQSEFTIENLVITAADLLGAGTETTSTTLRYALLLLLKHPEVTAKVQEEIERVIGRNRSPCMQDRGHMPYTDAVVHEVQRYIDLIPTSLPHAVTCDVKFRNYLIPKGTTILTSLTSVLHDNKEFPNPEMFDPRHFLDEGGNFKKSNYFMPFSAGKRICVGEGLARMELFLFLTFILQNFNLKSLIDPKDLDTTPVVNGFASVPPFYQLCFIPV
SMILES,Potency [1] [µM],Potency [2],Potency [3] [µM],Potency [4] [µM],Potency [5],Potency [6],Potency [7],Potency [8],Potency [9],Potency [10],outcome [11],"activity change, negative = inhibition [12] [%]","activity, negative = inhibition [13] [%]",Potency [14],Potency [15],Potency [16],Potency [17],"activity change, negative = inhibition [18] [%]",activation [8] [%]
COc1ccc(-n2c(=O)c(-c3cc(F)cc(F)c3)nc3cnc(N4CCOCC4)nc32)cc1,> 11.4,15800 nM (active),> 9.22,> 46,inactive,inactive,inactive,1.58 µM (active),inactive,inactive,inactive,–,–,–,–,–,–,–,–
COc1ccc2[nH]cc(CCNc3nc(-c4cccnc4)nc4ccccc34)c2c1,–,501 nM (active),> 46,> 46,inactive,–,inactive,–,11.2 µM (active),7.94 µM (active),inactive,-14.3,-15.6,1.58 µM (active),6.31 µM (active),0.501 µM (active),inactive,–,–
COc1cccc(-c2nccc(NCc3ccccc3)n2)c1,> 11.4,501 nM (active),> 46,> 46,inactive,–,inactive,–,15.8 µM (active),15.8 µM (active),inactive,–,-13.5,3.98 µM (active),–,7.94 µM (active),25.1 µM (active),15.6,–
N#Cc1ccccc1-c1ccc2ncnc(NCc3ccccc3)c2c1,> 11.4,–,> 46,> 46,inactive,–,–,–,5.01 µM (active),7.94 µM (active),inactive,-20.7,27.7,–,–,–,–,16.5,–
COc1ccccc1CCn1c(=O)cnc2cncnc21,> 11.4,–,> 9.22,> 46,inactive,inactive,–,–,17.8 µM (active),25.1 µM (active),inactive,-0.594,-7.13,–,–,–,inactive,6.39,–
CN1CCN(c2ncnc3ccc(-c4cccnc4)cc23)CC1,> 11.4,–,> 46,> 46,inactive,inactive,inactive,–,12.6 µM (active),14.1 µM (active),inactive,-5.19,2.81,–,–,–,inactive,17,-3.4
